Source: PubChem BioAssay
Shown are actives, neighbours in structure and some others; about 21% of the full set was active somewhere.
DRD3 antagonist – qHTS of D3 Dopamine Receptor Antagonist: qHTS; D3R cells, DiscoveRx beta-arrestin luminescence, antagonist mode; active compounds read low; max response, negative = inhibition, %; hit rate 2.5% among 360,000; AID 652054, 2013; in the data active = max response below about -50%; inconclusive = no clear call, values can overlap the other calls; also: % is scaled to controls: 0 for no effect and ±100 for the full control effect
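Cells plated overnight at 1500 cells/well, then exposed to library compounds with dopamine controls for 90 minutes at 37 degrees C. DiscoveRx reagent added for 30–60 minutes at room temperature; luminescence read, quantitative HTS format.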
ClpP mod – qHTS Assay for Activators of ClpP | ATP-dependent Clp protease proteolytic subunit (Bacillus subtilis (strain 168)), P80244 | hit rate 1.9% among 340,000 | Potency, µM (top dose mostly 57.5 µM), for inactives: top-dose activity change, negative = active | purified B. subtilis ClpP, FRET peptide cleavage, 20 min; active = well fitted falling curve with a large enough effect; inconclusive = small, poorly fitted or top-dose-only effect; inactive = no such curve, though single readings can be large or run the other way; also: potency is read from the fitted curve at half-maximal effect; the source files actives as falling curves though it sought activators and does not explain the sign; nearly all actives have a fitted effect of over 65% in size
Target sequence (P80244 whole entry, looked up): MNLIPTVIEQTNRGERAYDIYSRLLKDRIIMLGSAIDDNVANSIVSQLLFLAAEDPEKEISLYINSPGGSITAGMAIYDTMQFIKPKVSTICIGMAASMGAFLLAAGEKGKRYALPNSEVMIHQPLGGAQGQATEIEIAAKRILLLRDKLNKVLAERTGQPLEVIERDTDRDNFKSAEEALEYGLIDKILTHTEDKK
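Buffer: 100 mM Tris/HCl pH8, 100 mM KCl, 0.05% low protease BSA, 2.5% glycerol, 0.01% Tween-20. ClpP 10 microg/mL final; 20 min RT; delta FRET normalized to ADEP and DMSO controls.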
IL1B secr inh – qHTS for Inhibitors of Inflammasome Signaling: IL-1-beta AlphaLISA Primary Screen; activity change, % at 57.5 µM; THP-1 LPS/ATP IL-1B secretion, AlphaLISA, 16 h; active compounds read low; hit rate 4.7% among 360,000; in the data active = activity change below about -50%; inconclusive = mostly about -30% to -49%; also: % is scaled to controls: 0 for no effect and ±100 for the full control effect
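THP-1 cells pretreated 1 hr with compounds (up to 57.5 uM final), then stimulated with LPS (250 ng/mL final) plus ATP (1.25 mM final); secreted IL-1B measured by AlphaLISA after 16 hr, decreased signal indicating inhibition.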
DT40 TDP1 CPT – qHTS for Inhibitors of human tyrosyl-DNA phosphodiesterase 1 (TDP1): qHTS in cells in presence of CPT | hit rate 12% among 420,000 | Potency, µM (doses to about 46.2 µM), for inactives: top-dose activity change, negative = growth inhibition, actives largely listed as inhibitors | chicken DT40 Tdp1-/-;hTDP1 cells + 20 nM CPT, ATP luminescence, 48 h | AID 686979, 2013; also: potency is read from the fitted curve at half-maximal effect; % is scaled to controls: 0 for no effect and ±100 for the full control effect; nearly all actives have a fitted effect of over 55% in size
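Chicken DT40 Tdp1-/- cells complemented with human TDP1, 400 cells/well, exposed to compounds plus 20 nM camptothecin for at least 48 h at 37 C; viability read as ATP content by CellTiter-Glo luminescence.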
DT40 TDP1 no CPT – qHTS for Inhibitors of human tyrosyl-DNA phosphodiesterase 1 (TDP1): qHTS in cells in absence of CPT | DT40 Tdp1-/- hTDP1 cells, no CPT, ATP luminescence, 48 h | Potency, µM (series often up to 46.2 µM), inactives show at the highest dose activity change, negative = growth inhibition, hits mostly inhibitors | hit rate 15% among 420,000 | AID 686978, 2013; also: potency is read from the fitted curve at half-maximal effect; % is scaled to controls: 0 for no effect and ±100 for the full control effect; nearly all actives have a fitted effect of over 55% in size
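A cellular qHTS used chicken DT40 cells lacking endogenous Tdp1 but carrying stably transfected human TDP1. Compounds were applied without camptothecin, and cell growth kinetics were judged by ATP-dependent luminescence after ≥48 hr.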
D3 ag – qHTS of D3 Dopamine Receptor Agonist: qHTS; D(3) dopamine receptor (Homo sapiens), P35462; D3R DiscoveRx beta-arrestin cells, luminescence, 90 min; max activation, %; hit rate 0.58% among 410,000; AID 652048, 2013; in the data active = max activation above about 30%; also: 0% is about no effect
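Agonist-mode cell screen: cells plated at 1500/well and incubated overnight at 37 °C, then exposed to library compounds for 90 min at 37 °C. Detection reagent was added for 30–60 min at room temperature, and luminescence was read.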
Starred values were filed as active, the others as inactive; ? = inconclusive; / = no result shown; [ ] = another dose, or the depositor's remark. Unless noted, calls follow the shape of the dose curve; as a rule, active = well fitted inhibition curve with a large enough effect; inconclusive = small, poorly fitted or top-dose-only effect; inactive = flat fitted curve, though single readings scatter.

SMILES	DRD3 antagonist	ClpP mod	IL1B secr inh	DT40 TDP1 CPT	DT40 TDP1 no CPT	D3 ag
CCOc1ccc(CCNC(=O)COC(=O)COc2ccccc2C)cc1OCC	8	2%	7	3%	-8%	3
COc1ccc(OCC(=O)Nc2c3c(nn2-c2ccc(OC)cc2)CS(=O)(=O)C3)cc1	4	-2%	10	-14%	-1%	-18
C=Cc1ccc(CSc2nc(-c3ccccc3Cl)nc3c2Cc2c(CO)cnc(C)c2O3)cc1	/	0%	/	?	?	-1
Cc1cc2c(cc1C)-n1nnnc1C(N(C)Cc1ccccc1)C(=O)N2 (centres undefined)	2	-10%	8	21µM*	15µM*	8
COc1ccc(Cc2nc(-c3ccccc3)no2)cc1	-9	-1%	37	-12%	-16%	0
CCc1ccc(C(=O)N/N=C/c2ccncc2)s1	-9	-1%	?	-7%	-19%	-14
O=C(COc1cccc2cccnc12)Nc1ccccc1	-17	/	-22	8%	-6%	-7
COC(=O)c1ccc(/C=C2/SC(=S)N(CCC(=O)NCCCN3CCOCC3)C2=O)cc1	4	/	-57*	?	?	4
COc1ccc(NCc2ccc([N+](=O)[O-])s2)c(OC)c1	0	-2%	-8	16µM*	?	-4
CCOC(=O)c1cnn(-c2cccc(Cl)c2)c1C1CCN(C(=O)OC(C)(C)C)CC1	/	1%	/	23µM*	?	11
Cc1ccc(CNC(=O)c2nn(C)c3c2CSc2ccc(C)cc2-3)cc1	/	-1%	/	?	?	4
O=C(CCN1CCc2ccccc2C1)Nc1ccc(F)c(F)c1	-103*	-1%	6	?	?	-18
CCC1CCCCN1CCCNC(=O)c1cn(CC(C)C)c(=O)c2cc(OC)c(OC)cc12 (centres undefined)	-68*	-29%	?	1%	1.8µM*	-2
CN(C)c1ccc(CNC(=O)CCCN2C(=O)c3cccnc3Oc3ccc(Cl)cc32)cc1	/	-1%	/	18µM*	?	3
Cc1cc(Nc2ccc(Cl)cc2)n2ncnc2n1	-10	0%	-11	-4%	9%	-8
O=C(NC1CCN(C(=O)NCc2ccccc2)CC1)c1cccc(F)c1	3	/	20	-16%	-15%	3
O=C(NCCc1cccc(Cl)c1)c1ccc(Cl)c([N+](=O)[O-])c1	?	0%	-98*	?	21µM*	-19
COc1ccc(OC)c(/C=N/NC(=O)CCN2CCN(C(c3ccccc3)c3ccccc3)CC2)c1	-23	28µM*	-4	?	16µM*	-6
Cn1nc(C(=O)Nc2nc(-c3ccccn3)cs2)c2ccccc2c1=O	1	-1%	17	4.6µM*	1.3µM*	15
Cc1c(C(=O)N(C)Cc2cscn2)sc2ncnc(NC[C@H]3CCc4ccccc4O3)c12	/	/	/	-19%[9.04 µM]	?	/
Cc1ccc(C(=O)N(Cc2cc3cccc(C)c3nc2N2CCC(O)CC2)C2CC2)cc1	/	/	/	-1%[9.04 µM]	13µM*	/
CCCCNc1nc(-c2ccccc2)cc(C(F)(F)F)c1C(N)=O	11	-12%	-70*	?	?	3
FC(F)(F)c1cc(-c2ccccc2)nc2ncnn12	-15	28µM*	-4	-23%	-3%	-2
